In PubChem BioAssay (NCI) one finds growth data, which are given here for 40 compounds.

This is part of a sample that, as a whole, favours compounds with a hit. Of some 83,000 tested, about 20% had one in any assay.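 Negative percent growth values reflect cell death: -40 means 40% of the cells present at the start died, and -100 means all died.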 Values without a mark were called inactive. Activity calls are given as the source filed them.

The assay relates to NCI-H226 lung. Put plainly: NCI-60 one-dose screen, 48 h (100 = growth as untreated, 0 = no growth, -100 = all killed). The settings on record: 10 µM unless noted. The method, then: Growth inhibition of the NCI-H226 human Non-Small Cell Lung tumor cell line is measured as a screen for anti-cancer activity. Cells are grown in 96 well plates and exposed to the test compound for 48 hours. Compounds are tested at a single concentration, which is 10^-5 M for most compounds. The reported endpoint is percent growth (GI% or GIPRCNT), where numbers from 0 - 100% represent growth inhibition, and numbers from -100% - 0 represent cell death. For example, a value of 40 represents 60% growth inhibition. A value of 0 means no net growth occurred over the course of the experiment. A value of -40 indicates 40% of cells at the beginning of the experiment died by the end of the experiment. A value of -100 means all cells are dead at the end of the experiment.
NCI-60 Human Tumor Cell Lines Screen was performed using the standard one-dose NCI protocol, which is described in more detail at https://dtp.cancer.gov/discovery_development/nci-60/default.htm.
Compounds with GIPRCNT values below 10 were considered active. Activity score was based on GIPRCNT using the following formula: […]
Score is 0 for GIPRCNT values of 100 or above, 50 for GIPRCNT values of 0, and 100 for GIPRCNT values of -100.
For `O=C(Nc1ccccc1C(F)(F)F)C1=NCCCCN1`, the growth was 96.1%.

Take `O=C1c2c(c3c4cc(F)ccc4oc3c3[nH]c4ccccc4c23)C(=O)N1O`: the growth was 59.3%.

On to `CCN1C(=O)N(CC)C2C1NC(=S)N2/N=C/C=C/c1cccs1` (stereo not given), for which the growth is 64.5%.

As to `CO[C@H]1/C=C/O[C@@]2(C)Oc3c(C)c(O)c4c(O)c(c5c(nc6cc(C)ccn65)c4c3C2=O)NC(=O)/C(C)=C\C=C\[C@H](C)[C@H](O)[C@@H](C)C(O)[C@@H](C)[C@H](OC(C)=O)[C@@H]1C` (stereo not given in full), the growth was 96.1%.

Take `COc1ccc(-c2cc(-c3ccc(Cl)cc3)c(C#N)c(=O)n2CCCCC(=O)NO)cc1`: the growth is 77.2%.

`C=C(C)[C@@H]1CC[C@]2(C(=O)NC(C)=O)CC[C@]3(C)[C@H](CC[C@@H]4[C@@]5(C)CCCNC(C)(C)[C@@H]5CC[C@]43C)[C@@H]12`: the growth was 83.6%.

As for `O=C1Nc2ccccc2/C1=C/c1cccn1CCCCCCn1c2ccccc2c(=O)c2ccccc21`, the growth is 72.7%.

`CN1CCN(c2ccc(Nc3ncc4[nH]c(=O)n(Cc5ccccc5N)c4n3)cc2)CC1`: the growth was 80.3%.

Turning to `CN(C)CCOc1ccc(/C(=C(/CCCCCCCCCC[P+](c2ccccc2)(c2ccccc2)c2ccccc2)c2ccccc2)c2ccccc2)cc1`, the growth is -53.2% (active).

As to `O=C(/C=C/c1ccco1)Nc1ncc(Cc2ccc(F)cc2)s1`, the growth is 51.8%.

For `CN1CCN(Cc2ccc(NC(=O)c3cncc(C#Cc4c(N)ncc5ccccc45)c3)cc2C(F)(F)F)CC1`, the growth is -11.8% (active).

On to `Cc1ccc2nc(/C=C/c3ccc(N(C)C)cc3)cc(C)c2c1`, for which the growth is 64.8%.

For `CCOC(=O)c1cc(C(=O)c2cc(OC)cc(OC)c2)n2ncccc12`, the growth is 57.5%.

Turning to `CCN1CCN(c2nc(NNC(=O)c3ccc(OC)cc3)nc(N3CCN(C(c4ccccc4)c4ccccc4)CC3)n2)CC1`, the growth is 71.9%.

As to `COc1cc(/C=C2\CN(S(=O)(=O)c3ccc(C)cc3)C/C(=C\c3cc(CN4CCCC4)c(O)c(OC)c3)C2=O)cc(CN2CCCC2)c1O`, the growth is 31.9%.

On to `C=CCNc1ccc2c3c(cccc13)C(=O)N(CC=C)C2=O`, for which the growth is 93.7%.

Regarding `CO[C@]12C=C/C(=C(/C(=O)OCc3cccnc3)C(=O)CCCCCCCC[C@]3(OC)C=C/C(=C(/C(=O)OCc4cccnc4)C(=O)CCCCCCCC1)O3)O2`, the growth was -78.1% (active).

Turning to `CCOC(=O)c1c(C)c2c(n1Cc1ccccc1)CSc1cc(C#N)c(=O)[nH]c1-2`, the growth is 89.6% [100 µM].

With `[2H]C([2H])([2H])Oc1ccc(/C=C/C(=O)/C=C(O)/C=C/c2ccc(OC([2H])([2H])[2H])c(OC([2H])([2H])[2H])c2)cc1OC([2H])([2H])[2H]`, the growth is 70.6%.

As to `COC1CC(O)C2=C(CC3C(/C(C)=C\CC=C(C)C)CCC3(C)O2)C1=O` (stereo not given), the growth is 101%.

Take `O=c1cc(-c2nccc3c2[nH]c2ccccc23)c2cc(Cl)ccc2o1`: the growth is 49.5%.

For `Cc1ccc(Nc2cc(N)nc(N)n2)cc1`, the growth is 110%.

For the compound `Nc1ncc(-c2ccc3ncnc(N4CCc5ccc(Cl)cc54)c3c2)cn1`, the growth is 0.981% (active).

Take `O=c1c2cccc3c(N4CCOCC4)ccc(c32)c2nc3ccccc3n12`: the growth was 91%.

With `COc1ccc(S(=O)(=O)Oc2ccc(-c3sc4cc(OS(=O)(=O)c5ccc(OC)cc5)ccc4c3C(=O)c3ccc(OCCN4CCCCC4)cc3)cc2)cc1`, the growth was 104%.

For `CN(C)CCOc1nc2c3cc([N+](=O)[O-])ccc3nn2c2ccccc12`, the growth is 65.3%.

Consider `O=C1CCc2c(sc3[nH]c(=S)n(-c4cc(C(F)(F)F)cc(C(F)(F)F)c4)c(=O)c23)C1`, for which the growth was -19% (active).

As for `COc1cccc2cc(N(C)c3ncnc4ccccc34)ccc12`, the growth is 46.2%.

Regarding `CC(=O)CC(=O)c1ccccc1.[Cu+2]`, the growth is 114%.

On to `C=C(C)Cn1c(SCC(=O)c2cccs2)nc2sc3c(c2c1=O)CCCC3`, for which the growth was 58.3%.

As to `C=CC(=O)Nc1ccc2ncnc(Nc3cccc(NS(=O)(=O)CCC)c3Cl)c2c1`, the growth was 46.7%.

With `C#Cc1cccc(Nc2ncnc3ccc(-c4cnc(Cl)c(NS(C)(=O)=O)c4)cc23)c1`, the growth is 2.26% (active).

With `CN1CCN(Cc2ccc(NC(=O)c3cncc(C#Cc4cnc(N)c5ccc(C#N)cc45)c3)cc2C(F)(F)F)CC1`, the growth was -35.1% (active).

On to `CNC(=O)c1cc(Oc2ccc3nc(NC(=O)Nc4ccc(F)cc4F)sc3c2)ccn1`, for which the growth is 52.8%.

On to `O=C(Cn1cc(CSc2nc3ccccc3o2)nn1)Nc1ccc([N+](=O)[O-])cc1`, for which the growth is 99.4%.

On to `O=C1C2C(c3cccs3)C=C(c3ccc(Cl)cc3)N2C(=S)N1c1ccccc1` (stereo not given), for which the growth is 86.8%.

For the compound `COc1cc2c(c(OC)c1OC)CCC(c1cccc(NC(=O)c3cccc(Cl)c3)c1)O2` (stereo not given), the growth was 79.8%.

With `C/C=C(/C)C(=O)O[C@@H]1CC(C)(C)CC2C34OC(=O)[C@@]21CC[C@@]3(C)[C@]1(C)CCC2C(C)(C)C(=O)CC[C@]2(C)C1C[C@@H]4O` (stereo not given in full), the growth is 58.6%.

For the compound `Cc1c(CC(=O)Nc2ccccc2)nnn1-c1ccccc1`, the growth was 109%.

Regarding `NC(=N\N=C/c1ccc(Cl)cc1Cl)/C(N)=N\N=C/c1ccc(Cl)cc1Cl`, the growth was 62.8%.
